Results on 53 compounds are retold here after ChEMBL document CHEMBL4513216, “Probing the Open Global Health Chemical Diversity Library for Multistage-Active Starting Points for Next-Generation Antimalarials” (ACS Infect Dis, 2020).

About 8,600 (12%) of roughly 69,000 compounds showed an effect of 50% or more. Only a selection was taken, and strong results are over-represented in it overall.

In this experiment the test system is Plasmodium berghei. Put plainly: Screen against P. berghei liver stage (PbLuc), transformed with Luciferase, at 10uM. As to conditions: tested at 10 uM. It counts as functional, HepG2.
`CC(C)c1noc(CCC(=O)NCC2CCC(C(N)=O)CC2)n1` (stereo not drawn): the INHIBITION came out at -21.8%.

`Cc1nnc2n1CCN(C(=O)c1cc(Br)c(Cl)[nH]1)C2`: the INHIBITION is 18.85%.

On to `CCc1cc(C(F)(F)F)n2nc(C3CCCN3C3CCSCC3)cc2n1` (stereo not drawn), for which the INHIBITION came out at 18.95%.

Regarding `O=C(COc1ccc(-n2cccn2)nn1)N1CCCC1`, the INHIBITION amounted to -66.4%.

On to `Cc1nccn1C1CCCN(C(=O)c2cccc(OCC(N)=O)c2)C1` (stereo not drawn), for which the INHIBITION was -0.219%.

On to `Cc1nc(C)c(C(=O)N2CCC(O)(Cn3ccc4ccncc43)CC2)s1`, for which the INHIBITION is reported as -57.4%.

As for `COc1ccc([C@@H](C)n2ccnc2-c2cc3n(n2)CCCNC3)cc1`, the INHIBITION stood at 15%.

With `O=C(CC1CC1)N1C[C@@H]2CCN(c3cccnc3)C[C@@H]2C1`, the INHIBITION was 19.8%.

Consider `Cc1ccc(-c2nc(CN3C[C@@H](C)NC[C@@H]3C)c(C)o2)s1`, for which the INHIBITION turned out to be 50.4%.

As for `CCN1CC2(CCC1=O)CCN(Cc1cccc(OC(F)F)c1)CC2`, the INHIBITION came to -9.39%.

Regarding `CCN(CC)S(=O)(=O)NCc1ccc(-c2ccc(C(N)=O)c(C)n2)cc1`, the INHIBITION is -5.8%.

On to `O=C(COc1cccc2c1CCC2=O)NCc1ccccc1F`, for which the INHIBITION is 1.58%.

Take `COc1cc(N2CCC3(CCN(Cc4nccs4)CC3)C2)ncn1`: the INHIBITION is listed as 91.9%.

With `COCCC(=O)N1CCC(c2ncncc2-c2ccnc(N)c2)C1` (stereo not drawn), the INHIBITION is 0.696%.

For the compound `Cn1nc(C#N)c2c1CN(C(=O)c1cccnc1)CCC2`, the INHIBITION is 9.3%.

As to `Cc1ccc(C(=O)NC2CCN(Cc3noc(C(C)C)n3)CC2)s1`, the INHIBITION was 7.44%.

Regarding `COc1ccc(-n2nnc(C(=O)NC(C)C)c2C2CC2)cc1`, the INHIBITION was 40.1%.

For `NC(=O)C1CCN(C(=O)c2cc(S(=O)(=O)N3CCCC3)cs2)CC1`, the INHIBITION came to 56.3%.

`NC(=O)C1CCN(C(=O)c2ccn(-c3ccc(F)cc3)n2)CC1`: the INHIBITION is recorded as -66.9%.

Regarding `COc1ccc(C2OC(COc3ccccc3Br)=NN2C(C)=O)cc1` (stereo not drawn), the INHIBITION worked out at -52.1%.

For the compound `N#Cc1c(N)nc2c(c1-c1cnc(N3CCCC3)nc1)COCC2`, the INHIBITION is reported as -10.7%.

`Cc1ncsc1C(=O)NCCNC(=O)c1cccs1`: the INHIBITION is 10.2%.

Consider `CC(C)Cc1nc(OCC#N)c(C#N)c2c1CCC2`, for which the INHIBITION is recorded as 44.9%.

Turning to `CN1CC2(CCN(C(=O)c3ccc(=O)n(C)c3)CC2)CC1=O`, the INHIBITION turned out to be 50.5%.

Turning to `COC1(CNC(=O)c2ccsc2)CCSC1` (stereo not drawn), the INHIBITION is recorded as 5.91%.

For `COc1ccc(COCC(O)CNC(=O)c2cc(C)cc(C)c2)cc1` (stereo not drawn), the INHIBITION came to 17.7%.

Take `CCN(Cc1cccc2c1OCO2)C(=O)NCc1ccccn1`: the INHIBITION is on record as -27.8%.

Consider `CCc1nc(CN2CCCN(CC(O)c3ccccc3)CC2)no1` (stereo not drawn), for which the INHIBITION is on record as -11.4%.

For the compound `CC(=O)N1CCc2ccc(NC(=O)c3cn(C)nn3)cc2C1`, the INHIBITION is 24.2%.

With `O=C(c1ccc(=O)[nH]c1)N1C[C@H]2CC[C@@H](C1)N(Cc1ccccc1)C2`, the INHIBITION was found to be -70.7%.

In the case of `CN(C)c1nc2c(c(N(C)C)n1)CCN(C(=O)CN1C[C@H]3CC[C@@H]1C3)C2`, the INHIBITION is 11.7%.

As for `CCCNC(=O)CCNC(=O)N1CCC(=Cc2ccccc2)CC1`, the INHIBITION amounted to 9%.

With `Cc1ccccc1Cn1nnc2cc3c(cc2c1=O)OCCO3`, the INHIBITION came to 37.5%.

As to `CCc1n[nH]c(C2CN(Cc3nnc(C4CCC4)o3)CCO2)n1` (stereo not drawn), the INHIBITION is recorded as 9.14%.

For `CC1CCc2nn(CCNC(=O)Cc3cccs3)c(=O)cc2C1` (stereo not drawn), the INHIBITION is given as -45.7%.

For the compound `Cc1ncc(CN(C)C(=O)Nc2cccc(CN3CCOC3=O)c2)s1`, the INHIBITION was 52.8%.

With `Fc1cccc(C(NCc2ncc[nH]2)c2ccccc2)c1` (stereo not drawn), the INHIBITION is given as 78.2%.

As to `O=C(NCC(c1ccc(F)cc1)N1CCOCC1)Nc1cn[nH]c1` (stereo not drawn), the INHIBITION is listed as -57.4%.

Consider `Cc1cc(N(C)C)nc(C2(C)CCCN2C(=O)c2cnccn2)n1` (stereo not drawn), for which the INHIBITION was determined as 16.5%.

`Cn1cccc1C(=O)N1CC[C@H]2[C@H]1CCN2CC1CC1`: the INHIBITION is recorded as 55.6%.

For the compound `CN(CCc1cccs1)C(=O)Nc1cccc(S(C)(=O)=O)c1`, the INHIBITION was found to be -93.6%.

In the case of `Cc1ccc(CN2Cc3nnn(C)c3C(COCC3CC3)C2)o1` (stereo not drawn), the INHIBITION is reported as -14.7%.

In the case of `CC(CNC(=O)c1cccc(-n2cccn2)c1)Cn1ccnc1` (stereo not drawn), the INHIBITION was -13.6%.

As to `CN(Cc1cn(CC2CCNCC2)nn1)CC1CCCCO1` (stereo not drawn), the INHIBITION is reported as -1.04%.

As to `CCC(CC)CS(=O)(=O)NC(=O)C1CCC1`, the INHIBITION is given as 7.49%.

Consider `CCc1cnc(N2C[C@@H](NC(=O)c3cscn3)[C@H]3COC[C@H]32)nc1`, for which the INHIBITION is recorded as -82.5%.

Consider `Fc1ccc(CN2CCC3(CC2)CN(c2ccccn2)CCO3)cc1`, for which the INHIBITION was found to be 79.1%.

As for `Cc1cn(-c2ccccc2)nc1NS(=O)(=O)c1ccc(C(=O)O)cc1F`, the INHIBITION was -20%.

In the case of `CC(C)n1[nH]c(=O)c2c1NC(=O)CSC2C1CCCCC1` (stereo not drawn), the INHIBITION was 62.5%.

On to `Cc1cc(N(C)CC2COc3ccccc3O2)nc(N)n1` (stereo not drawn), for which the INHIBITION stood at 80.1%.

With `Cc1ccc(N2CCO[C@H]3CN(Cc4cccs4)C[C@H]32)nn1`, the INHIBITION was determined as 88.2%.

As to `O=C(COCCc1ccccc1)N1CCCC(n2cccn2)C1` (stereo not drawn), the INHIBITION amounted to 61.9%.

Turning to `O=C(c1cccc(F)c1)N1CCc2ncc(Cn3cccn3)n2CC1`, the INHIBITION is reported as 3.58%.
